For 35 compounds, z-score results are on record in PubChem BioAssay.

The nature of the assay: HepG2 cell viability effects, profiling panel, calcein-AM fluorescence, 48 h, basal (AID 1164). Also: test concentration not given here. Conditions: higher = more signal.
`COc1ccc(C(=O)Nc2cccc(CN3C(=O)[C@]4(O[C@H](CCn5cc(CCO)nn5)[C@@H]([Si](C)(C)c5ccc(OC)cc5)[C@@H]4C)c4ccccc43)c2)cc1`: the z-score is -4.63.

In the case of `COC(=O)c1c2oc(c1C(=O)OC)C(=O)N[C@@H](C(C)C)Cn1cc(nn1)C1(CCCCC1)NC(=O)N[C@H](CO)CC2`, the z-score was 0.0744.

For `O=C1NC(=O)C2C1C=CC(C(O)c1ccc(-c3ccccc3)s1)N2Nc1ccc(Cl)cc1Cl` (stereo not given), the z-score was -2.13.

`CCOC(=O)C[C@H]1[C@H](OC(=O)c2ccc(-c3ccccc3)cc2)[C@@H](NC(=O)c2ccccc2)c2cc(OCCCO)ccc2N1C(=O)Cc1ccc(OC)cc1`: the z-score was 0.66.

For `COC(=O)[C@@]1(Cc2ccc(OC)cc2)[C@H]2c3cc(C(=O)N4CCCC4)n(CCCNc4ncc(C(F)(F)F)cc4Cl)c3C[C@H]2CN1C(=O)c1ccccc1`, the z-score is -0.841.

For `CC(=CC1CCCCC1)[C@@H](NC(=O)c1cccnc1)c1ccc(-c2ccccc2)cc1`, the z-score is -1.63.

Take `C=CCC(OC(C)=O)[C@@H]1[C@@H](N(Cc2ccc(-c3cccc(C(F)(F)F)c3)o2)C(=O)Cc2ccc(OC)cc2)c2cc(OCCCO)ccc2N1C(=O)c1ccc2ccccc2c1` (stereo not given in full): the z-score is -0.589.

With `CCOC(=O)C1=CC[C@@H](c2ccccc2)N(S(=O)(=O)c2ccc(C)cc2)[C@H]1c1ccc(CC)cc1`, the z-score is -0.217.

In the case of `O=c1cccc(-c2ccccc2Cl)o1`, the z-score is 0.614.

`CCCCC(=C=CC[C@H](O)c1cccc(OCCO)c1)C[C@H](O)c1ccccn1`: the z-score is 1.3.

As for `COc1ccc([Si](C)(C)[C@@H]2[C@@H](CC(=O)N3CCC[C@H]3CO)O[C@]3(C(=O)N(Cc4cccc(I)c4)c4ccccc43)[C@H]2C)cc1`, the z-score was -2.59.

On to `COC(=O)[C@@]1(Cc2ccccc2)[C@H]2c3cc(C(=O)N4CCCC4)n(Cc4c(CO)[nH]cc(C)c4=O)c3C[C@H]2CN1C(=O)c1ccccc1`, for which the z-score is -0.844.

Take `CCOc1cc(C(O)C2C=CC3C(=O)N(c4ccccc4)C(=O)C3N2Nc2ccc(C(C)C)cc2)ccc1O` (stereo not given): the z-score was -0.159.

In the case of `CN(C)CCCCCCNC(=O)[C@@H]1C[C@@H]2C(=O)N3CCC[C@H]3C(=O)N2[C@@H]1c1ccc(O)cc1`, the z-score is 0.773.

As for `CCC(CC)C(O)C1C=CC2C(=O)N(c3ccccc3)C(=O)C2N1Nc1ccccc1` (stereo not given), the z-score was 1.72.

With `COC(=O)[C@@]1(Cc2ccc(OC)cc2)[C@H]2c3cc(C(=O)N4CCCC4)n(Cc4nc5ccccc5[nH]4)c3C[C@H]2CN1C(=O)c1ccccc1`, the z-score was -0.44.

In the case of `O=C1O[C@@H](c2ccccc2)[C@@H](c2ccccc2)N2[C@@H](c3ccc(OCCO)cc3)[C@]3(C(=O)Nc4ccc(C#CC5=CCCCC5)cc43)[C@@H](C(=O)N3CCCCCCC3)[C@H]12`, the z-score was 1.1.

For the compound `O=C(O)[C@@]1(CCS(=O)(=O)c2ccccc2)N=C(c2ccc(OCCCO)cc2)O[C@H]1c1ccccc1`, the z-score is -0.258.

As for `C=CCNC(=O)[C@@H]1[C@H]2C(=O)O[C@H](c3ccccc3)[C@H](c3ccccc3)N2[C@H](c2ccc(OCCO)cc2)[C@@]12C(=O)N(C(=O)OCCOC)c1ccc(C#CCC(C(=O)OC)C(=O)OC)cc12`, the z-score was -0.713.

Take `[N-]=[N+]=Nc1ccccc1C[C@@]1(C(=O)N2CCCCC2)N=C(c2ccc(OCCCO)cc2)O[C@@H]1c1ccccc1`: the z-score is 1.02.

`CC(=O)n1cc(C(O)C2C=CC3C(=O)NC(=O)C3N2Nc2ccccn2)c2ccccc21` (stereo not given): the z-score was -0.252.

On to `O=C1OCCC=C[C@H]2OC34C=CCN(c5ccc(Cl)cc5)C(=O)[C@H]3N(CCCO)C(=O)[C@@H]4C12` (stereo not given in full), for which the z-score is -0.517.

Take `CC(c1ccccc1)C(O)C1C=CC2C(=O)N(c3ccccc3)C(=O)C2N1Nc1ccccc1` (stereo not given): the z-score is -0.645.

On to `CCOC(=O)C[C@H]1[C@H](OC(=O)c2ccc(-c3ccccc3)cc2)[C@@H](NC(=O)c2ccccc2)c2cc(OCCCO)ccc2N1C(=O)c1ccc2ccccc2n1`, for which the z-score is 0.261.

As for `CCCCN1CC=CC23O[C@@H]4C=CCOC(=O)[C@@H]4[C@H]2C(=O)N(CCCCCCO)[C@@H]3C1=O` (stereo not given in full), the z-score was 0.215.

For `COc1ccc(-c2cc3c(c(Cc4ccccc4)n2)[Si](C(C)C)(C(C)C)OC3)cn1`, the z-score was 0.147.

On to `COc1cc2c(cc1O)C(c1cccs1)N(Cc1ccc([N+](=O)[O-])o1)CC2` (stereo not given), for which the z-score is 0.859.

For `[N-]=[N+]=NCc1ccccc1[C@@H]1OC(c2ccc(OCCCO)cc2)=N[C@]1(CCS(=O)(=O)c1ccccc1)C(=O)N1CCCCC1`, the z-score was 1.43.

As for `CC(C)OC(=O)C=C1C[C@@H](c2cccc(Cl)c2)O[C@@H](c2cccc(Cl)c2)O1`, the z-score is -0.822.

Consider `Cc1ccc(S[C@]2(C(=O)NCC(C)C)CC(=O)N(Cc3cc(C(F)(F)F)cc(C(F)(F)F)c3)[C@@H]2c2ccc(CO)cc2)cc1`, for which the z-score was -0.527.

As for `O=C(O)[C@H](Cc1ccccc1)n1cc(-c2ccccc2)nn1`, the z-score is -0.177.

For the compound `COC(=O)[C@@]1(Cc2ccc(OC)cc2)[C@H]2c3cc(C(=O)N(C)C)n(Cc4ccc(C(F)(F)F)nc4)c3C[C@H]2CN1C(=O)c1ccccc1`, the z-score is 0.106.

Take `CCCCC(O)C1C=CC2C(=O)N(C)C(=O)C2N1N1CCCCC1` (stereo not given): the z-score is -0.267.

With `C=CCNC(=O)[C@H]1[C@@H]2C(=O)O[C@@H](c3ccccc3)[C@@H](c3ccccc3)N2[C@@H](c2ccc(O)cc2)[C@]12C(=O)Nc1ccc(C#CCCO)cc12`, the z-score is 0.122.

As for `CO[C@H]1O[C@H](CO)[C@@H](OC(=O)Nc2ccccc2-c2ccccc2)[C@H](OC(=O)Nc2ccccc2-c2ccccc2)[C@@H]1OC(=O)Nc1ccccc1-c1ccccc1`, the z-score was -0.0639.
